From PMC12431657, “Discovery and mechanistic insights of dibenzoylmethane as a broad spectrum inhibitor of coronavirus” (PLOS Pathogens, 2025) come the findings set out here.

Like-named read-outs stand apart in the source and are kept apart here. About 60 (2%) of roughly 3,300 compounds showed an effect of 50% or more. What follows is part of a selection rich in strong results, with near analogues and random picks from the rest.

The test system of the test is HCoV-OC43. More on the design: species or system RD; HTS, protection from HCoV-OC43 induced cell death, luminescent cell viability (CellCounting-Lite 2.0), inhibition rate. The note with it: 24 h post infection, 1 h compound pre-incubation, 10 µM, inhibitor.

For `CC1(C)O[C@H]1COc1c2ccoc2cc2oc(=O)ccc12` [Oxypeucedanin], the “OC43 Inhibition rate” value amounted to 0.5%.
As to `C[C@@H]1O[C@@H](O[C@@H]2C(=O)c3c(O)cc(O)cc3O[C@@H]2c2ccc(O)c(O)c2)[C@H](O)[C@H](O)[C@H]1O` [Isoastilbin], the “OC43 Inhibition rate” value came to 4.2%.
As to `C/C=C/C[C@@H](C)[C@@H](O)[C@H]1C(=O)N[C@@H](C(C)C)C(=O)N(C)CC(=O)N(C)[C@@H](CC(C)C)C(=O)N[C@@H](C(C)C)C(=O)N(C)[C@@H](CC(C)C)C(=O)N[C@@H](C)C(=O)N[C@H](C)C(=O)N(C)[C@@H](CC(C)C)C(=O)N(C)[C@@H](CC(C)C)C(=O)N(C)[C@@H](C(C)C)C(=O)N1C` [Cyclosporin D], the “OC43 Inhibition rate” value came to 68%.
The same measure, in the same setting: with `O=C1O[C@H]([C@@H](O)CO)C(O)=C1OP(=O)(O)O` [L-Ascorbic acid 2-phosphate (trisodium)] the figure was 9.8%.
As to `CCCCCCCCCCCCCCCCCCC(=O)O` [Nonadecanoic acid], the “OC43 Inhibition rate” value is given as -0.5%.
For the compound `COC(=O)C1=C(O)c2ccccc2C(=O)[C@]1(CC=C(C)C)C1=CC(=O)c2ccccc2C1=O` [Rubipodanone A], the “OC43 Inhibition rate” value came to 58.8%.
In the case of `CC(C)=CCC1=CC(=O)c2ccccc2C1=O` [Deoxylapachol], the “OC43 Inhibition rate” value came to 3.8%.
`CC(C)=CCC1=C(O)C(=O)c2ccccc2C1=O` [Lapachol]: the “OC43 Inhibition rate” value was found to be 27.9%.
Take `Nc1ncnc2c1ncn2[C@@H]1O[C@H](COP(=O)(O)O)[C@@H](O)[C@H]1O` [Adenosine monophosphate]: where the note is “OC43 Inhibition rate, 24 h”, the “OC43 Inhibition rate” value is 0%.
For the compound `C1CCN2C[C@H]3C[C@H](CN4CCCC[C@@H]34)[C@H]2C1` [(+)-Sparteine], the “OC43 Inhibition rate” value (OC43 Inhibition rate, 24 h) was determined as 6%.
As to `C=C(C)[C@H](CC=C(C)C)Cc1c(O)cc(OC)c2c1O[C@H](c1ccc(O)cc1OC)CC2=O` [(2S)-2'-Methoxykurarinone], the “OC43 Inhibition rate” value came out at 98.5%.
In the case of `C=C(C)[C@H](CC=C(C)C)Cc1c(O)cc(O)c2c1O[C@H](c1ccc(O)cc1O)CC2=O` [sophoraflavanone G], the “OC43 Inhibition rate” value is on record as 39.8%.
For `C=C(C)[C@H](CC=C(C)C)Cc1c(O)cc(OC)c2c1O[C@H](c1ccc(O)cc1O)CC2=O` [Kurarinone], the “OC43 Inhibition rate” value turned out to be 0%.
As for `CC1(C)CC[C@]2(C(=O)O[C@@H]3O[C@H](CO)[C@@H](O)[C@H](O)[C@H]3O)CC[C@]3(C)C(=CC[C@@H]4[C@@]5(C)CC[C@H](O[C@@H]6O[C@H](C(=O)O)[C@@H](O)[C@H](O)[C@H]6O[C@H]6OC[C@@H](O)[C@H](O)[C@H]6O)C(C)(C)[C@@H]5CC[C@]43C)[C@@H]2C1` [Pseudoginsenoside RT1], the “OC43 Inhibition rate” value worked out at 0.7%.
On the same count and under the same terms, with `O=c1c2cc(O[C@@H]3O[C@H](CO)[C@@H](O)[C@H](O)[C@H]3O)c(O)cc2oc2cc(O)c([C@@H]3O[C@H](CO)[C@@H](O)[C@H](O)[C@H]3O)c(O)c12` [Neomangiferin] the figure was 3%.
Still for that read-out and setting: for `COC[C@@H](Cc1ccc(OC)c(OC)c1)[C@@H](COC)Cc1ccc(OC)c(OC)c1` [Phyllanthin] the value was 0.2%; for `C/C=C(/C)C(=O)O[C@H]1C(C)=C[C@]23C(=O)[C@@H](C=C4COC(C)(C)O[C@H]4[C@]12O)[C@H]1[C@@H](C[C@H]3C)C1(C)C` [Ingenol-5,20-acetonide-3-O-angelate], 69.8%; for `CC1=C[C@]23C(=O)[C@@H](C=C4COC(C)(C)O[C@H]4C2(O)[C@H]1O)[C@H]1[C@@H](C[C@H]3C)C1(C)C` (some centres unmarked) [Ingenol-5,20-acetonide], -2.5%.
For the compound `C/C=C(/C)C(=O)O[C@H]1C(C)=C[C@]23C(=O)[C@@H](C=C(CO)[C@@H](O)[C@]12O)[C@H]1[C@@H](C[C@H]3C)C1(C)C` [Ingenol Mebutate], the “OC43 Inhibition rate” value came to 1.1%.
On to `Cc1cc(=O)c2c(O)c3c(cc2o1)OC(C)(C)[C@@H](O[C@@H]1O[C@H](CO)[C@@H](O)[C@H](O)[C@H]1O)C3` [Sec-O-Glucosylhamaudol], for which the “OC43 Inhibition rate” value was -0.4%.
